Consider 20 molecules from PubChem BioAssay.

Structures are written as SMILES. Values without a mark were called inactive. For some of these results: Measured potencies and affinities stand elsewhere. Active and inactive are the calls of the source. Unless noted, the rule behind the calls is not given here.

Experiment [1] can be described thus: antimalarial activity against Dd2 strain (AID 2302;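 active = growth inhibition above 50% at the single 2 µM test dose, taken to imply half-maximal potency below 2 µM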;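 note: 0% = DMSO untreated growth and 100% = chloroquine plus artemisinin killed control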). Particulars: P. falciparum Dd2 in RBCs, LDH growth readout, 72 h; at 2 µM; active compounds read high.
The nature of experiment [2]: human hepatoma cell viability loss – ATP luminescence, cytotoxicity control for P. falciparum antimalarial project, primary screen (AID 2303;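 active = inhibition above 50%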;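 note: 0% = DMSO wells and 100% = digitonin-killed cells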). As to conditions: HepG2 viability, 24-48 h, at 10 µM, active compounds read high.
Experiment [3] deals with L-lactate dehydrogenase (Plasmodium falciparum (isolate CDC / Honduras)) (UniProt Q27743). The experiment can be described thus: PfLDH activity inhibition – cell lysate, 3D7 strain, counter-screen for P. falciparum growth inhibition project (AID 2304).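 Note: 0% = vehicle and 100% = reference inhibitor.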 As to conditions: P. falciparum 3D7 crude extract, LDH APAD/NBT absorbance; at 2 µM; active compounds read high. A general note: A counterscreen serves to expose hits that act by an unwanted route or on another target.

Experiment [4] in a line: inhibition of 3D7 malaria parasite growth – strain 3D7 (AID 2306).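 Note: 0% = DMSO wells and 100% = chloroquine plus artemisinin control wells.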 As to conditions: P. falciparum 3D7 erythrocytic growth, LDH absorbance, 72 h; at 2 µM; active compounds read high.
Experiment [5] addresses Calcium-dependent protein kinase 1 (Plasmodium falciparum (isolate 3D7)) (UniProt P62344). The experiment can be described thus: PfCDPK1 kinase inhibitors, biochemical, TCAMS library (AID 1159585; cut-off not given, nearly all actives have IC50 up to about 0.98 µM;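 note: inhibitors leave more ATP so luminescence rises with inhibition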). As to conditions: recombinant PfCDPK1, Kinase-Glo ATP depletion luminescence. On the technique in general: Kinase-Glo reads ATP consumption through a luciferase reaction.
Experiment [6] concerns the target Plasmodium falciparum protein kinase 6 (PK6, PF3D7_1337100) (UniProt Q8IDW1). The experiment can be described thus: PfPK6 kinase inhibitors, biochemical, TCAMS library (AID 1159586). Particulars: recombinant PfPK6, Kinase-Glo ATP depletion luminescence.
Experiment [7] addresses Protein kinase 7 (PK7), Plasmodium falciparum 3D7 (PF3D7_0213400) (UniProt Q7YTF7). The experiment can be described thus: inhibition of Plasmodium PK7 catalytic activity – biochemical, TCAMS antimalarial set, Kinase-Glo luminescence (AID 1159587). Particulars: recombinant PfPK7, Kinase-Glo ATP depletion luminescence.
Experiment [8] deals with Calcium-dependent protein kinase 4 (Plasmodium falciparum (isolate 3D7)) (UniProt Q8IBS5). The experiment can be described thus: PfCDPK4 kinase inhibitors, biochemical, TCAMS library (AID 1159588; cut-off not given, nearly all actives have IC50 up to about 0.91 µM). Particulars: recombinant PfCDPK4, Kinase-Glo ATP depletion luminescence.
Chain of Calcium-dependent protein kinase 4 (Plasmodium falciparum (isolate 3D7)) (Q8IBS5 whole entry, looked up): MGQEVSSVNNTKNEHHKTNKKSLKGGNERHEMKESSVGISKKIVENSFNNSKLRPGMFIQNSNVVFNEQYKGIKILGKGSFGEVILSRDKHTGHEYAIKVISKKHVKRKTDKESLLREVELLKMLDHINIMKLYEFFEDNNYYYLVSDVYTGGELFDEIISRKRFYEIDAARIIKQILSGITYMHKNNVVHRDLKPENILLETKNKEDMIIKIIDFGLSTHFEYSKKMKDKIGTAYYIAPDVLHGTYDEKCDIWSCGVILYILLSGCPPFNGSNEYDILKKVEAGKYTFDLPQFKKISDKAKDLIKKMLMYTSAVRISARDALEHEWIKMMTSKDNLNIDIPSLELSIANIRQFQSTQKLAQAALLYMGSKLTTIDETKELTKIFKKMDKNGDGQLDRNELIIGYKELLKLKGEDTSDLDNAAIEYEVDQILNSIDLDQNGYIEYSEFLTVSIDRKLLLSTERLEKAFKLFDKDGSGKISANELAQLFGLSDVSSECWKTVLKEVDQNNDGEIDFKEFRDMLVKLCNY

Chain of Calcium-dependent protein kinase 1 (Plasmodium falciparum (isolate 3D7)) (P62344 whole entry, looked up): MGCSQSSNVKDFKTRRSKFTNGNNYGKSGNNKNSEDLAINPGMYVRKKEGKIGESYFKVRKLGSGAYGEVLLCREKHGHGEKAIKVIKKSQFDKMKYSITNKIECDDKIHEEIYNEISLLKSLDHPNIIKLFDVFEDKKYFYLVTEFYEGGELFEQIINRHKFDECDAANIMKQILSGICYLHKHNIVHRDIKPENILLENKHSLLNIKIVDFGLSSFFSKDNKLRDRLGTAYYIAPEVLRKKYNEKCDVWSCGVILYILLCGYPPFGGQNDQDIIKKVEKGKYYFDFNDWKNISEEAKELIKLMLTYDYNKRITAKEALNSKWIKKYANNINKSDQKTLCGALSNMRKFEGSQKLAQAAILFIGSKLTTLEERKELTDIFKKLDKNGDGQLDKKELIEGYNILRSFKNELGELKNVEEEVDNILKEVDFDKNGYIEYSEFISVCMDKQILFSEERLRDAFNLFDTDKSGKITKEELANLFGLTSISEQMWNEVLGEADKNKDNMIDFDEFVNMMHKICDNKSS
Chain of Plasmodium falciparum protein kinase 6 (PK6, PF3D7_1337100) (Q8IDW1 1-305): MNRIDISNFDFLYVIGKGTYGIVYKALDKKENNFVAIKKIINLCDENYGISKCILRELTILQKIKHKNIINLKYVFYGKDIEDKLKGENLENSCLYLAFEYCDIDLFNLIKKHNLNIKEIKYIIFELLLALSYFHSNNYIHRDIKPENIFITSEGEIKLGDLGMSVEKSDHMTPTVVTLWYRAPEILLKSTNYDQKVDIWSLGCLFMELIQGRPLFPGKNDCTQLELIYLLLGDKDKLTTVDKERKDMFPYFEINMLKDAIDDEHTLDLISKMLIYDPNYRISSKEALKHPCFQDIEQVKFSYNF
Chain of Protein kinase 7 (PK7), Plasmodium falciparum 3D7 (PF3D7_0213400) (Q7YTF7 1-343): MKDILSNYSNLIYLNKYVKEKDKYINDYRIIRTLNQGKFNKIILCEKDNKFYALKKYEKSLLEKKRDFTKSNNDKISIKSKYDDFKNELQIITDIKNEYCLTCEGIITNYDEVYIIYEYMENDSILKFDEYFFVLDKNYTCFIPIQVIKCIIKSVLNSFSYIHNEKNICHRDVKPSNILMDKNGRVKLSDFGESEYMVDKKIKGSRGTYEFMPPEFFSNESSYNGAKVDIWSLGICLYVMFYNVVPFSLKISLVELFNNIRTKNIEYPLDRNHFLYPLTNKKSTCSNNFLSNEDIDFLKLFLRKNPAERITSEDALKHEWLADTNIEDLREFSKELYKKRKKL
Chain of L-lactate dehydrogenase (Plasmodium falciparum (isolate CDC / Honduras)) (Q27743 whole entry, looked up): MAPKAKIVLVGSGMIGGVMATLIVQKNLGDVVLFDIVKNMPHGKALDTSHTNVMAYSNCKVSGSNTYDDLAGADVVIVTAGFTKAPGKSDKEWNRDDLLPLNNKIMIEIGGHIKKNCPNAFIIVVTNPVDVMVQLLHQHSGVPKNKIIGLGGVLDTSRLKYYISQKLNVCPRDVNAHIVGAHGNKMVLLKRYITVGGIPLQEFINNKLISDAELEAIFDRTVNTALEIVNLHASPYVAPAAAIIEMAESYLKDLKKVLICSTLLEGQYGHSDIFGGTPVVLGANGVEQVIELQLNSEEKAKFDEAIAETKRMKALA

In general, inhibition refers to the change of the read-out against control, counted positive when it falls. `COc1cc(/C=C/C(=O)NCC(CCNc2cc(=O)c3ccccc3[nH]2)NCc2cc(Br)cc(Br)c2)cc(OC)c1` (stereo not given): the growth inhibition in experiment [1] was 28%; in experiment [4], 90% (active). The results for the inhibition in experiment [2] and in experiment [3] were -11% and -4%, respectively. Further, the outcome in experiment [5], in experiment [6], in experiment [7] and in experiment [8] was inactive.
On to `O=C(C=Cc1ccc(Cl)c(Cl)c1)NCCCCCN1CCC(CCCNS(=O)(=O)c2ccc(F)cc2)CC1`, for which the growth inhibition is 20% in experiment [1] and 93% (active) in experiment [4]. In addition, the inhibition in experiment [2] was 52% (active); in experiment [3], 4%. The result in experiment [5], in experiment [6], in experiment [7] and in experiment [8] was inactive.
Turning to `CC(=O)N1N=C(c2ccc(F)cc2)Sc2c1nc(C1CCCCC1)n2C(C)=O`, the growth inhibition in experiment [1] was 9%; in experiment [4] it was 92% (active). The inhibition in experiment [2] and in experiment [3] was 4% in each case. Besides, the result in experiment [5], in experiment [6], in experiment [7] and in experiment [8] was inactive.
`O=C(/C=C/c1ccc(Cl)c(Cl)c1)NCCCCCCN1CCN(C(=O)Nc2ccc(OC(F)F)cc2)CC1`: the growth inhibition in experiment [1] was 15%; in experiment [4] it was 91% (active). Moreover, the values for the inhibition in experiment [2] and in experiment [3] were 44% and -4%, respectively. Further, the result in experiment [5], in experiment [6], in experiment [7] and in experiment [8] was inactive.
`O=[N+]([O-])c1ccc(C=NNc2nc(Nc3ccccc3)nc(Nc3ccccc3)n2)o1`: the values for the growth inhibition in experiment [1] and in experiment [4] were 61% (active) and 94% (active), respectively. For the same molecule, the inhibition in experiment [2] is 5%; in experiment [3] it was -4%. Moreover, the result in experiment [5], in experiment [6], in experiment [7] and in experiment [8] was inactive.
On to `CN1CCCN(Cc2cccc(-c3cccc(NS(=O)(=O)c4cccc5cccnc45)c3)c2)CC1`, for which the results for the growth inhibition in experiment [1] and in experiment [4] were 74% (active) and 97% (active), respectively. Further, the figures for the inhibition in experiment [2] and in experiment [3] were 21% and -6%, respectively. Further, the result in experiment [5], in experiment [6], in experiment [7] and in experiment [8] was inactive.
As for `O=C(NCC1CC1)C1CCN(C(c2ccccc2)c2nc3ccccc3s2)CC1` (stereo not given), the growth inhibition in experiment [1] was 49%; in experiment [4] it was 92% (active). The inhibition is -3% in experiment [2] and 8% in experiment [3]. Moreover, the outcome in experiment [5], in experiment [6], in experiment [7] and in experiment [8] was inactive.
Regarding `Cn1ccnc1-c1nc2ccccn2c1NCC(=O)Nc1ccccc1N1CCCCC1`, the growth inhibition was 57% (active) in experiment [1] and 85% (active) in experiment [4]. In addition, the results for the inhibition in experiment [2] and in experiment [3] were 16% and -7%, respectively. The result in experiment [5], in experiment [6], in experiment [7] and in experiment [8] was inactive.
`Cc1sc(C)c(CNCCCNc2cc(=O)c3ccccc3[nH]2)c1Br`: the values for the growth inhibition in experiment [1] and in experiment [4] were 15% and 93% (active), respectively. The values for the inhibition in experiment [2] and in experiment [3] were -4% and -2%, respectively. The result in experiment [5], in experiment [6], in experiment [7] and in experiment [8] was inactive.
As to `CCCCNCc1ccc(-c2nc(CN(Cc3ccc(Cl)c(Cl)c3)C(=O)CN(C)C)cs2)cc1`, the growth inhibition in experiment [1] is 51% (active); in experiment [4], 100% (active). For the same molecule, the figures for the inhibition in experiment [2] and in experiment [3] were 36% and 7%, respectively. The outcome in experiment [5], in experiment [6], in experiment [7] and in experiment [8] was inactive.
`c1ccc(COc2ccc(Nc3ncnc4cnc(-c5ccc(CN6CCCCC6)o5)cc34)cc2)cc1`: the growth inhibition in experiment [1] is 13%; in experiment [4], 90% (active). In addition, the figures for the inhibition in experiment [2] and in experiment [3] were -14% and -5%, respectively. The result in experiment [5], in experiment [6], in experiment [7] and in experiment [8] was inactive.
Turning to `CCOc1cc(C)c(C2CCN(CCCCNC(=O)c3ccc(NC(=O)c4ccc(Cl)cc4)cc3)CC2)cc1C`, the growth inhibition in experiment [1] was 87% (active); in experiment [4], 100% (active). Besides, the figures for the inhibition in experiment [2] and in experiment [3] were 10% and 1%, respectively. The result in experiment [5], in experiment [6], in experiment [7] and in experiment [8] was inactive.
In the case of `CCc1c(C(=O)NC2CCC(N3CCC(c4ccccc4C)CC3)CC2)[nH]c2ccc(Br)cc12` (stereo not given), the results for the growth inhibition in experiment [1] and in experiment [4] were 99% (active) and 101% (active), respectively. In addition, the inhibition in experiment [2] was 81% (active); in experiment [3] it was -5%. The result in experiment [5], in experiment [6], in experiment [7] and in experiment [8] was inactive.
Turning to `CCn1cc(C=C2Oc3c(ccc(O)c3CN3CCCCC3C)C2=O)c2ccccc21` (stereo not given), the results for the growth inhibition in experiment [1] and in experiment [4] were 80% (active) and 94% (active), respectively. The inhibition in experiment [2] is -6%; in experiment [3] it was 6%. Besides, the outcome in experiment [5], in experiment [6], in experiment [7] and in experiment [8] was inactive.
Take `CCN(CCCN1CCCCC1)c1cc(C)nc(Nc2cc(F)cc(F)c2)n1`: the growth inhibition is 64% (active) in experiment [1] and 102% (active) in experiment [4]. In addition, the inhibition was 15% in experiment [2] and 5% in experiment [3]. The outcome in experiment [5], in experiment [6], in experiment [7] and in experiment [8] was inactive.
As to `O=C(/C=C/c1c(Cl)cccc1Cl)NC1CCC(CN2CCC(Cc3cc4ccccc4[nH]3)CC2)CC1` (stereo not given), the results for the growth inhibition in experiment [1] and in experiment [4] were 17% and 91% (active), respectively. In addition, the inhibition in experiment [2] is 97% (active); in experiment [3] it was -1%. For the same molecule, the outcome in experiment [5], in experiment [6], in experiment [7] and in experiment [8] was inactive.
On to `O=S(=O)(Nc1cccc(CCN2CCC(N3CCCCC3)CC2)c1)c1cccc2cccnc12`, for which the growth inhibition in experiment [1] was 17%; in experiment [4] it was 98% (active). For the same molecule, the inhibition in experiment [2] is 0%; in experiment [3] it was 1%. Also, the outcome in experiment [5], in experiment [6], in experiment [7] and in experiment [8] was inactive.
Regarding `COc1ccc(O)c(-c2sc(N=C(N)N)nc2-c2ccccc2)c1`, the growth inhibition is 96% (active) in experiment [1] and 101% (active) in experiment [4]. Besides, the results for the inhibition in experiment [2] and in experiment [3] were 2% and -2%, respectively. Moreover, the result in experiment [5], in experiment [6], in experiment [7] and in experiment [8] was inactive.
In the case of `COc1ccc(CN(C)Cc2ccc(NC(=O)c3cccc4c(=O)c5cccc(C)c5[nH]c34)cc2)cc1OC`, the results for the growth inhibition in experiment [1] and in experiment [4] were 22% and 92% (active), respectively. Moreover, the figures for the inhibition in experiment [2] and in experiment [3] were 7% and -2%, respectively. In addition, the result in experiment [5], in experiment [6], in experiment [7] and in experiment [8] was inactive.
`CC(=O)Nc1ccc(COc2ccc(Nc3ccnc4cc(-c5ccccn5)ccc34)cc2)cc1`: the figures for the growth inhibition in experiment [1] and in experiment [4] were 94% (active) and 99% (active), respectively. Further, the inhibition was 99% (active) in experiment [2] and 3% in experiment [3]. Also, the result in experiment [5], in experiment [6], in experiment [7] and in experiment [8] was inactive.
